# PubChem BioAssay AID431 (Sanford-Burnham Center for Chemical Genomics, 2006)
# About 1,100 (1.7%) of roughly 63,000 compounds were called active.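 Rule for the calls: active = compounds whose percent cytotoxicity in the single-dose primary screen, scaled between solvent and toxic-drug controls, exceeds 50; inactive = the rest.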 This excerpt belongs to a sample that is enriched for actives. Potency and affinity values are given separately.
# Assay: viability loss of HPDE-C7K cells – cell-based, fluorescence, HTS, primary screen (AID 431);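 note: 0% = DMSO solvent wells and 100% = doxorubicin-treated wells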
# Conditions: HPDE-C7K KRASV12 cells, Alamar Blue viability, 48 h; at 10 µM; stronger effect = higher value
row,Compound,cytotoxicity
1,COc1ccc(C(=O)Nc2nc3ccccc3[nH]2)cc1OC,-8% (inactive)
2,COc1cc(S(=O)(=O)N2CCCC3(CCCCC3)C2)ccc1-n1cnnn1,76% (active)
3,CCSc1nnc(NC(=O)NC(CC)(C(F)(F)F)C(F)(F)F)s1,19.4% (inactive)
4,O=c1cc(-c2ccccc2)[nH]n1-c1nc2ccccc2s1,79% (active)
5,O=C(CN1CCN(c2ccccn2)CC1)N1c2ccccc2Sc2ccc(C(F)(F)F)cc21,17% (inactive)
6,CCOc1ccc(S(=O)(=O)Nc2cccnc2)cc1,4.6% (inactive)
7,CC(C)COc1ccc(C2NC(=O)NC2=O)cc1 (stereo unspecified),3.8% (inactive)
8,O=C(c1cc2ccccn2n1)N1CCCC1,8% (inactive)
9,CSc1ccccc1NC(=O)c1cnccn1,-5.1% (inactive)
10,COC(=O)c1c(NC(=O)c2cccs2)sc2c1CCC(C)C2 (stereo unspecified),5.5% (inactive)
11,CC(C)C1Cc2c(sc3c2c(=O)n(Cc2ccccc2)c2nncn32)CO1 (stereo unspecified),1.7% (inactive)
12,COc1cccc(N2CCN(CC(=O)c3c[nH]c4ccc(OC)cc34)CC2C)c1 (stereo unspecified),17.4% (inactive)
13,CN(CCOC(=O)c1ccc2c(c1)OCCO2)Cc1ccccc1,-8% (inactive)
14,CCCCOC(=O)CSC1=C(C#N)C(c2ccc3c(c2)OCO3)CC(=O)N1 (stereo unspecified),21.6% (inactive)
15,CC(C)c1nc2sc3c(NCc4ccco4)ncnc3c2c2c1COC(C)(C)C2,-13.3% (inactive)
16,O=C(CSc1nnc(-c2ccco2)c(-c2ccco2)n1)Nc1ccccc1,1.2% (inactive)
17,N#CC1=C(N)C(C#N)(C#N)[C@H](c2ccoc2)[C@H]2CN(Cc3ccccc3)CC=C12,81.4% (active)
18,CCCCn1nc(NC(=O)c2cccs2)c2cc3cc(OC)ccc3nc21,23.2% (inactive)
19,OCCN1CCN(C(=S)c2ccc(Cl)cc2)CC1,-18.6% (inactive)
20,COc1ccc(CCNc2c(C)c(C)nc3ncnn23)cc1,33.4% (inactive)
21,COc1ccc(-c2nnc(SCCc3ccccc3)n2N)cc1,4.3% (inactive)
22,CC(=O)c1c(C)[nH]c(C)c1C(C)=O,-3.5% (inactive)
23,Cc1cccc(N2CCN(C(=O)c3cn(C)c(=O)c4c3c3ccccc3n4C)CC2)c1C,88.5% (active)
24,CCC(=O)Oc1ccc(-c2nc(-c3cccnc3)no2)cc1,-6.1% (inactive)

row,Compound,cytotoxicity
1,COc1cc(NS(=O)(=O)c2ccc(OC)c(C)c2C)c(OC)cc1Cl,64.1% (active)
2,Cc1cc(C)nc(NS(=O)(=O)c2ccccc2)n1,16.4% (inactive)
3,CCOc1ccccc1N1CCN(c2nc3ccccc3nc2C(C#N)C(=O)OC(C)C)CC1 (stereo unspecified),-18.6% (inactive)
4,COc1ccc(N2CCN(C(=O)c3cn(C)c(=O)c4c3c3ccccc3n4C)CC2)cc1,10.6% (inactive)
5,CC(=O)Oc1c(S(=O)(=O)c2ccc(C)cc2)c(C)nn1C(C)(C)C,3.3% (inactive)
6,Clc1ccc(Cc2noc(Cc3ccccc3)n2)cc1Cl,-5% (inactive)
7,CCc1nnc(NC(=O)CN2CCN(c3ccccc3OC)CC2)s1,-2.9% (inactive)
8,CCOC(=O)C1CCN(c2ncnc3c2oc2ccc(Cl)cc23)CC1,6.4% (inactive)
9,O=C1C(=O)N(Cc2ccco2)C(c2cccc(Cl)c2)/C1=C(\O)c1ccc2c(c1)OCCO2 (stereo unspecified),2.2% (inactive)
10,COc1ccc(NS(=O)(=O)c2ccc(NS(C)(=O)=O)cc2)cc1,-20.7% (inactive)
11,Cc1ccc(-c2cc(-c3ccccc3)c(C#N)c(N)n2)o1,10.2% (inactive)
12,Oc1c(CN2CCc3ccccc3C2)cc(Cl)c2cccnc12,-1.6% (inactive)
13,COc1ccc(-c2nc(N)ncc2-c2csc(C)n2)c(O)c1,-17.5% (inactive)
14,CCn1c(SCC(=O)N2CCc3ccccc32)nnc1-c1ccncc1,-9.5% (inactive)
15,COc1cccc(S(=O)(=O)Nc2ccc(C(=O)NCc3ccco3)cc2)c1,-28.4% (inactive)
16,CCOC(=O)CCCCNCc1ccccc1,-6.1% (inactive)
17,CC(C)OC(=O)CSc1nc(N)c(C#N)c(-c2cccs2)c1C#N,5% (inactive)
18,CCOC(=O)CSC1=C(C#N)C(c2ccc(Cl)cc2)CC(=O)N1 (stereo unspecified),-10.7% (inactive)
19,CCN1CCCC1CNCc1ccc(Cl)cc1Cl (stereo unspecified),12.8% (inactive)
20,O=C(CSc1nn(-c2ccccc2)c(=S)s1)Nn1cnnc1,-11.8% (inactive)
21,COc1ccc2nc3c(cc2c1)c(NC(=O)c1cccs1)nn3CC(C)C,52.8% (active)
22,O/N=C(/Cc1ccccn1)c1ccccc1,-1.3% (inactive)
23,C1CCN(c2nc(N3CCCCC3)nc(N3CCNCC3)n2)CC1,11.6% (inactive)
24,COc1ccccc1-c1noc(-c2ccccc2C(=O)N2CCOCC2)n1,-11.4% (inactive)

row,Compound,cytotoxicity
1,Cc1ccc(-c2cc(-c3ccc(C)o3)nc(N)c2C#N)cc1,-2.5% (inactive)
2,CCN(CC)S(=O)(=O)c1ccc(OCC(=O)NCc2ccccc2)cc1,7.9% (inactive)
3,Cc1ccccc1OCC(O)Cn1c(N2CCN(c3ccccc3)CC2)nc2c1c(=O)[nH]c(=O)n2C (stereo unspecified),78.8% (active)
4,COc1ccc(/C(O)=C2/C(=O)C(=O)N(CCN(C)C)C2c2ccccn2)cc1OC (stereo unspecified),-9.5% (inactive)
5,Cn1nc(CC(=O)Nc2cccc3ncccc23)c2ccccc2c1=O,-4.3% (inactive)
6,O=S1(=O)Nc2c(ccc3cccnc23)-c2ccccc21,86% (active)
7,Fc1cccc2sc(Nc3nnc(-c4ccccc4)o3)nc12,44.8% (inactive)
8,COC(=O)c1[nH]c(C)c(/C(O)=C2\C(=O)C(=O)N(CCN(C)C)C2c2cc(OC)ccc2OC)c1C (stereo unspecified),-7.9% (inactive)
9,O=C(Nc1c(C(=O)NCc2ccco2)cnn1-c1ccccc1)c1cccc(F)c1,7.2% (inactive)
10,Cc1nnc(C)n1/N=C/C=C/c1ccccc1,-40% (inactive)
11,O=C(CSc1nnc(NCc2ccccc2)s1)c1ccco1,-6.2% (inactive)
12,CC(=O)c1c(C)[nH]c(C(=O)N2CCCCCC2)c1C,-5.8% (inactive)
13,O=C(CSc1nnc(-c2cc3ccccc3cc2O)n1Cc1ccco1)c1ccc(F)cc1,13.1% (inactive)
14,O=C(NC1CCCCC1)c1sc(=S)n2c1[nH]c(=O)c1ccccc12,77.2% (active)
15,CCOC(=O)CSC1=C(C#N)C(=O)NC(c2ccc(OC)c(OC)c2)S1 (stereo unspecified),70.5% (active)
16,CCc1ccc(-c2cn3nc(C)c(C)nc3n2)cc1,-7.6% (inactive)
17,C/C=C/COC(=O)c1[nH]c2c(c1C)C(=O)CC(c1ccc(N(C)C)cc1)C2 (stereo unspecified),10.6% (inactive)
18,Cc1ccc(N)c(C(O)(C(F)(F)F)C(F)(F)F)c1,-9.9% (inactive)
19,CCCCn1c(SCC(=O)Nc2cc(C)on2)nc2ccsc2c1=O,-1.8% (inactive)
20,COc1cc2c(=O)n(-c3ccc(C)cc3)c(=O)n(CC(=O)c3ccc4c(c3)OCO4)c2cc1OC,2.3% (inactive)
21,CCCCc1ccc(NC(=O)OC)cc1,-10.3% (inactive)
22,O=C1CC(c2ccco2)CC(O)=C1C=NCCO (stereo unspecified),-9.5% (inactive)
23,CCOc1ccc2nc(-c3ccccc3)[nH]c2c1,57.3% (active)
24,c1ccc(-c2nc3ccccc3nc2-c2ccccn2)nc1,13.9% (inactive)

row,Compound,cytotoxicity
1,CCOC(=O)c1ccc(OCC(=O)c2ccc(O)cc2O)cc1,11.9% (inactive)
2,Cc1[nH]c2ccc(-c3nnc(SCC(=O)N4CCCc5ccccc54)o3)cc2c1C,2.9% (inactive)
3,O=C(Nc1nc2ccccc2[nH]1)c1ccc(F)cc1,-12% (inactive)
4,COCCSc1ccccc1C(=O)Nc1cc(C)on1,85.8% (active)
5,COc1ccc(-c2c3c(=O)n(C)c(=O)n(C)c3cn2Cc2ccccn2)cc1,7% (inactive)
6,C=CC(=C)CC(NC)c1ccccc1 (stereo unspecified),8.2% (inactive)
7,COc1ccccc1-c1nnc2sc(-c3ccc(N(C)C)cc3)nn12,44% (inactive)
8,CC(OC(=O)C1CC=CCC1C(N)=O)C(Cl)=C(Cl)Cl (stereo unspecified),-9.4% (inactive)
9,Nc1c(C(=O)NCCN2CCOCC2)c2nc3ccccc3nc2n1CCc1ccccc1,18.1% (inactive)
10,CCc1nnc(NC(=O)c2ccc(NS(=O)(=O)c3ccccc3)cc2)s1,-18.3% (inactive)
11,CS(=O)(=O)N1CCc2cc(C(=O)O)ccc21,8.3% (inactive)
12,CCOC(=O)CSC1=C(C#N)C(=O)NC2(CCCCC2)S1,13.8% (inactive)
13,c1nc(NCCN2CCOCC2)c2sc3nc(N4CCOCC4)c4c(c3c2n1)CCC4,18.4% (inactive)
14,Cc1cc(C)nc(NCCCc2ccccc2)n1,-12.4% (inactive)
15,C=CCn1c(SCC2=C(C(=O)OCC)C(C)NC(=O)N2)nnc1C1CCCCC1 (stereo unspecified),-17.2% (inactive)
16,O=C(c1ccccc1F)N1CCN(c2cccc(C(F)(F)F)c2)CC1,-5.2% (inactive)
17,C=CCn1c(SCC(=O)Nc2cc3oc4ccccc4c3cc2OC)nnc1-c1cnccn1,50.9% (active)
18,CCOc1cc(C(=O)N2CCc3cc(OC)c(OC)cc3C2)ccc1OC(F)F,89.4% (active)
19,O=C(CSc1nnc(-c2ccccn2)n1Cc1ccccc1)N1CCCC1,-3% (inactive)
20,COc1ccccc1Oc1nc2c(c(=O)n(Cc3ccccc3F)c(=O)n2C)n1C,18.8% (inactive)
21,CC(C)(C)C1CCc2nc(NC(=O)Cc3cn4ccsc4n3)sc2C1 (stereo unspecified),52.5% (active)
22,CCN(CC)C(=O)CSc1nc(C)cc(-c2cccs2)c1C#N,2.8% (inactive)
23,O=S(=O)(NCc1ccccc1)c1cccc2nonc12,4.4% (inactive)
24,N=c1c(C(=O)NCc2ccc(F)cc2)cc2c(=O)n3ccccc3nc2n1Cc1ccco1,-3.9% (inactive)
